Experimental data from the supplement of paper PMC12282887.
± gives the standard deviation of the averaged measurements.

Columns and labels:
Test in all cases: promoter activity interaction Z-score (Lux/OD deviation from empty-vector control); higher = stronger promoter induction by the compound
[1] = system: E. coli BW25113 acrABp lux reporter
Method in brief: (§1)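 At 37°C, E. coli BW25113 reporter cultures in 40 µl LB Lennox in 384-well plates were read for OD600 and luminescence every 30 min for 12 h. Windows were 0–8 h for wild type and 1–9 h for deletion strains, and wells under 10% of the median growth value were removed. The score is the Z-transformed residual of growth-normalised luminescence against a control fit.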

[2] = system: E. coli BW25113 marRABp lux reporter
Method in brief: as §1

[3] = system: E. coli BW25113 micFp lux reporter
Method in brief: as §1

[4] = system: E. coli BW25113 ompFp lux reporter
Method in brief: as §1

[5] = system: E. coli BW25113 robp lux reporter
Method in brief: as §1

[6] = system: E. coli BW25113 soxSp lux reporter
Method in brief: as §1

[7] = system: E. coli BW25113 tolCp lux reporter
Method in brief: as §1

[8] = 24.6 µg/ml, genetic background: wild type
[9] = 24.6 µg/ml, genetic background: ΔmarA
[10] = 24.6 µg/ml, genetic background: Δrob
[11] = 24.6 µg/ml, genetic background: ΔsoxS
[12] = 49.3 µg/ml, genetic background: wild type
[13] = 49.3 µg/ml, genetic background: ΔmarA
[14] = 49.3 µg/ml, genetic background: Δrob
[15] = 49.3 µg/ml, genetic background: ΔsoxS
[16] = 98.6 µg/ml, genetic background: wild type
[17] = 98.6 µg/ml, genetic background: ΔmarA
[18] = 98.6 µg/ml, genetic background: Δrob
[19] = 98.6 µg/ml, genetic background: ΔsoxS
[20] = 197.1 µg/ml, genetic background: wild type

CC[n+]1c(-c2ccccc2)c2cc(N)ccc2c2ccc(N)cc21 [Ethidiumbromide]
promoter activity interaction Z-score [1, 8]: 0.326 ± 0.22
promoter activity interaction Z-score [1, 9]: 0.524 ± 0.7
promoter activity interaction Z-score [1, 10]: 0.354 ± 0.098
promoter activity interaction Z-score [1, 11]: -0.0764 ± 0.31
promoter activity interaction Z-score [1, 12]: 0.808 ± 0.11
promoter activity interaction Z-score [1, 13]: 1.18 ± 0.92
promoter activity interaction Z-score [1, 14]: 0.756 ± 0.029
promoter activity interaction Z-score [1, 15]: 0.5305 ± 0.0051
promoter activity interaction Z-score [1, 16]: 1.2 ± 0.53
promoter activity interaction Z-score [1, 17]: 0.599 ± 1.3
promoter activity interaction Z-score [1, 18]: 0.819 ± 0.29
promoter activity interaction Z-score [1, 19]: 0.475 ± 0.05
promoter activity interaction Z-score [2, 8]: 0.958 ± 0.21
promoter activity interaction Z-score [2, 9]: 0.99 ± 0.055
promoter activity interaction Z-score [2, 10]: 0.804 ± 0.17
promoter activity interaction Z-score [2, 11]: 0.684 ± 0.19
promoter activity interaction Z-score [2, 12]: 1.32 ± 0.076
promoter activity interaction Z-score [2, 13]: 1.56 ± 0.57
promoter activity interaction Z-score [2, 14]: 1.1 ± 0.13
promoter activity interaction Z-score [2, 15]: 1.368 ± 0.0038
promoter activity interaction Z-score [2, 16]: 1.6 ± 0.43
promoter activity interaction Z-score [2, 17]: 1.57 ± 0.26
promoter activity interaction Z-score [2, 18]: 1.07 ± 0.073
promoter activity interaction Z-score [2, 19]: 1.15 ± 0.091
promoter activity interaction Z-score [3, 8]: 0.89 ± 0.25
promoter activity interaction Z-score [3, 9]: 0.0467 ± 0.069
promoter activity interaction Z-score [3, 10]: 0.437 ± 0.23
promoter activity interaction Z-score [3, 11]: 0.0133 ± 0.038
promoter activity interaction Z-score [3, 12]: 1.09 ± 0.86
promoter activity interaction Z-score [3, 13]: 0.0126 ± 0.13
promoter activity interaction Z-score [3, 14]: 0.436 ± 0.016
promoter activity interaction Z-score [3, 15]: 0.338 ± 0.11
promoter activity interaction Z-score [3, 16]: 0.763 ± 1.3
promoter activity interaction Z-score [3, 17]: -0.124 ± 0.015
promoter activity interaction Z-score [3, 18]: 0.377 ± 0.036
promoter activity interaction Z-score [3, 19]: -0.366 ± 0.13
promoter activity interaction Z-score [3, 20]: 1.24
promoter activity interaction Z-score [4, 8]: 0.291 ± 0.39
promoter activity interaction Z-score [4, 9]: 0.262 ± 0.15
promoter activity interaction Z-score [4, 10]: 0.428 ± 0.57
promoter activity interaction Z-score [4, 11]: -0.386 ± 0.08
promoter activity interaction Z-score [4, 12]: 0.79 ± 0.52
promoter activity interaction Z-score [4, 13]: 0.776 ± 0.33
promoter activity interaction Z-score [4, 14]: 0.612 ± 0.19
promoter activity interaction Z-score [4, 15]: 0.772 ± 0.8
promoter activity interaction Z-score [4, 16]: 0.327 ± 1.1
promoter activity interaction Z-score [4, 17]: 0.808 ± 0.52
promoter activity interaction Z-score [4, 18]: -0.58 ± 0.54
promoter activity interaction Z-score [4, 19]: -0.257 ± 0.67
promoter activity interaction Z-score [5, 8]: 0.277 ± 0.67
promoter activity interaction Z-score [5, 9]: 0.595 ± 0.36
promoter activity interaction Z-score [5, 10]: 0.758 ± 0.77
promoter activity interaction Z-score [5, 11]: 1.25 ± 1.1
promoter activity interaction Z-score [5, 12]: -0.152 ± 0.42
promoter activity interaction Z-score [5, 13]: 1.37 ± 0.033
promoter activity interaction Z-score [5, 14]: -0.413 ± 0.32
promoter activity interaction Z-score [5, 15]: 0.804 ± 0.45
promoter activity interaction Z-score [5, 16]: -0.356 ± 0.7
promoter activity interaction Z-score [5, 17]: -0.204 ± 0.19
promoter activity interaction Z-score [5, 18]: -1.46 ± 0.089
promoter activity interaction Z-score [5, 19]: -0.959 ± 1.1
promoter activity interaction Z-score [6, 8]: 0.555 ± 0.028
promoter activity interaction Z-score [6, 9]: 0.911 ± 0.17
promoter activity interaction Z-score [6, 10]: 0.717 ± 0.25
promoter activity interaction Z-score [6, 11]: 1.38 ± 0.36
promoter activity interaction Z-score [6, 12]: 1.31 ± 0.084
promoter activity interaction Z-score [6, 13]: 1.5169 ± 0.00016
promoter activity interaction Z-score [6, 14]: 1.38 ± 0.24
promoter activity interaction Z-score [6, 15]: 2.47 ± 0.14
promoter activity interaction Z-score [6, 16]: 1.8 ± 0.019
promoter activity interaction Z-score [6, 17]: 2.07 ± 0.081
promoter activity interaction Z-score [6, 18]: 2.14 ± 0.22
promoter activity interaction Z-score [6, 19]: 3.77 ± 0.59
promoter activity interaction Z-score [6, 20]: 0.127 ± 0.036
promoter activity interaction Z-score [7, 8]: -0.0407 ± 0.73
promoter activity interaction Z-score [7, 9]: 0.142 ± 0.75
promoter activity interaction Z-score [7, 10]: -0.711 ± 0.15
promoter activity interaction Z-score [7, 11]: 0.75 ± 0.61
promoter activity interaction Z-score [7, 12]: 0.059 ± 0.45
promoter activity interaction Z-score [7, 13]: 0.836 ± 0.52
promoter activity interaction Z-score [7, 14]: -0.973 ± 1
promoter activity interaction Z-score [7, 15]: 0.167 ± 0.58
promoter activity interaction Z-score [7, 16]: 0.025 ± 1.1
promoter activity interaction Z-score [7, 17]: -0.192 ± 0.57
promoter activity interaction Z-score [7, 18]: -0.394 ± 0.42
promoter activity interaction Z-score [7, 19]: 0.815 ± 0.81
promoter activity interaction Z-score [7, 20]: -0.153 ± 0.69
promoter activity interaction Z-score ([7]; 197.1 µg/ml, genetic background: ΔsoxS): -1.48 ± 0.4
